# Screening data: PubChem, National Center for Advancing Translational Sciences (NCATS)
# The list is not random: actives were taken first. Their share in the collection is about 0.93%.
# TexasRed fluor: Texas Red fluorescence interference in TRb-SRC2 counter-screen; AID 1479; TRb/SRC2 Texas Red total fluorescence interference; hit rate 0.29% among 280,000; Potency, µM (highest dose often 106 µM), for inactives: at the top dose fluorescence change, negative = quenching; active means well fitted curve in either direction with a large enough effect; further: potency means the concentration at half of the fitted maximal effect
#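 Human TRb ligand-binding domain at 0.6 uM with 20 nM Texas Red SRC2 peptide in Tris buffer containing 1 uM T3 and 5% DMSO, incubated with compound 5 h at ambient temperature. Total fluorescence (555/632 nm) calculated as parallel + 2 × perpendicular.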
# TRb-SRC2 inh: disrupts binding of human TR beta to SRC2; TRbeta-SRC2 peptide binding, fluorescence polarization; receptor liganded with 1 µM T3; Potency, µM (doses to about 106 µM), for the others: at the highest dose activity change, negative = inhibition, usual class: inhibitors; hit rate 0.065% among 280,000; AID 1469; active means well fitted inhibition curve with a large enough effect;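 further: potency means the concentration at half of the fitted maximal effect; plate controls were bound peptide for no effect and peptide without receptor for full effect; nearly all actives have a fitted effect of over 50% in size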
# Target sequence (P10828 whole entry, looked up): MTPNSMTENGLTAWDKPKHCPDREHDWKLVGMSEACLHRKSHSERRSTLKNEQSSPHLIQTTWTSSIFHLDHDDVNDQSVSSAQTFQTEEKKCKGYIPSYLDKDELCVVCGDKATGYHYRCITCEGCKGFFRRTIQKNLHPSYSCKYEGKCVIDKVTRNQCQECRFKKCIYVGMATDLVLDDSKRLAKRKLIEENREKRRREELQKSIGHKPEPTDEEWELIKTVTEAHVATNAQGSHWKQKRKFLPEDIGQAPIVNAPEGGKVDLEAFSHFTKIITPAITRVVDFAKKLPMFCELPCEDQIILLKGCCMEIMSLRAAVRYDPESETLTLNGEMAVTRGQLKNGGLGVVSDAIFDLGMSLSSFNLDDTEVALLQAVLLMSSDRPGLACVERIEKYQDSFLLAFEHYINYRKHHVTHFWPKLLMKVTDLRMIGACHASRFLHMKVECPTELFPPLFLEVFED
#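 Each compound concentration gave % activity, normalized to unbound and bound Texas Red SRC2 controls, from polarization read after 5 hr ambient incubation with T3-loaded human TRb LBD.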
# FBPA coupling cs: inhibits coupling enzyme system, counter-screen for aldolase hits; coupling enzyme system counterscreen, AmpLite Red fluorescence; activity change, negative = inhibition, % at 58.2 µM, hits read low; hit rate 0.67% among 290,000; in the data active means activity change below about -30%
#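 Counterscreen lacking aldolase: glyceraldehyde-3-phosphate coupling-enzyme reagent preincubated 10 min at RT with compound (at 57.5 uM final), then substrate/coupling system with AmpLite Red added; fluorescence read at 525/598 nm after 20 min RT.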
# RGS12 GoLoco inh: inhibitors of human Gai1-RGS12 GoLoco interaction (red fluorophore); P63096; Gai1:RGS12 GoLoco peptide FP, rhodamine, 10 min; Potency, µM (titrated, usually from 61.6 µM), inactives show at the highest dose activity, negative = inhibition, hits mostly inhibitors; hit rate 0.44% among 230,000; AID 880; active means well fitted inhibition curve with a large enough effect, not every such curve was filed as active; inactive means no such curve, though single readings can be large or run the other way; further: potency means the concentration at half of the fitted maximal effect; nearly all actives have a fitted effect of over 30% in size
# * marks the source's active call; other numbers are inactive results; ? = inconclusive; / = no result given; ! = not confirmed by another sample; [ ] = remark or other dose. Unless noted, on the % scale 0 is the no-effect control and ±100 the full control effect.
SMILES,TexasRed fluor,TRb-SRC2 inh,FBPA coupling cs,RGS12 GoLoco inh
Cc1ccc(NS(=O)(=O)c2cccc3nsnc23)cc1,0.4%,5.9%,-37.8*,4.9%
C=CC1=C2C=C(C3CC3)N(C3CCCCC3)C=C2C(=O)C(C)(OC(=O)c2ccco2)C1=O (configuration not stated),-0.7%[11.2 µM],-1.0%[11.2 µM],-42.5*,3.0%[14.2 µM]
COc1ccc(-c2cn3c(n2)sc2cc(C(=O)Nc4cc(OC)cc(OC)c4)ccc23)cc1,0.0007µM*[quencher],-15.1%,/,/
Cc1nc(-c2ccc(S(=O)(=O)N(Cc3ccccc3)C(C)C)cc2)co1,-1.8%,0.1%,/,/
CCCCCCCC[Si](OCC)(OCC)OCC,0.0%[201 µM],8.3%[201 µM],/,/
Cc1cc2nc(C)c(=O)n(C)c2cc1C,0.3%,-0.9%,-1.4,1.0%
COC1=C(OC)C(=O)c2ccccc2C1=O,-2.4%,1.4%,/,8.9%
CCOCCOCCOC(C)=O,-4.7%[201 µM],6.1%[201 µM],/,/
CCOC(=O)C1=C(Cc2ccc(F)cc2)C(=O)c2ccccc2C1=O,-1.5%,-3.9%,-57.1*,73.0%
Cc1n[nH]c(C)c1N1C(=O)c2cccc3c(N4CCCCCC4)ccc(c23)C1=O,2.6%,-9.2%,-4.2,20µM*
Fc1ccccc1-n1ncc2c1ncn1nc(Cc3ccccc3)nc21,-3.3%,1.1%,/,/
O=C(NCCc1csc(-c2ccc(F)cc2)n1)c1c(F)cccc1Cl,0.0002µM*[quencher],-11.9%,/,/
Cc1cc2nc3c(=O)[nH]c(=O)nc-3n(CC(O)C(O)C(O)CO)c2cc1C (configuration not stated),-4.2%,-1.1%,-33.4*!,14.1µM*
c1ccc2sc(SSc3nc4ccccc4s3)nc2c1,-0.6%[201 µM],1.4%[201 µM],/,10µM*
CCC(c1nnnn1CCOC)N(Cc1cc2cc(C)c(C)cc2[nH]c1=O)CC1CCCO1 (configuration not stated),-2.3%,-2.2%,-4.7,11.5%
COc1ccccc1NC(=O)Nc1nn(C)c2cccc(N(C)C)c12,-2.4%,0.3%,-33.7*,-8.7%
COC(=O)N[C@@H](CCc1ccccc1)[C@]1(C(=O)OC)CCCC1=O,-1.7%,4.3%,2.5,0.1%
O=C(c1ccccc1F)N(Cc1cccnc1)Cc1cc2cc3c(cc2[nH]c1=O)OCCO3,-8.6%,3.5%,-2.0,-2.9%
O=C(Nc1ccc(Cl)cc1F)c1cnc2sc(N3CCOCC3)nn2c1=O,6.7%,5.4%,/,/
O=c1c2ccccc2c(C=Nc2ccc(S(=O)(=O)N3CCCCC3)cc2)c(O)n1-c1ccc(Cl)cn1,35.5µM*[quencher],-11.6%[53 µM],-0.5,-10.8%
Cc1ccc(CNC(=O)C(C)n2ccc3cc(S(=O)(=O)N4CCCC4)ccc32)cc1 (configuration not stated),-2.0%,-3.0%,/,/
Cc1ccc(CCNC(=O)c2sc3nc4n(c(=O)c3c2C)CCCC4)cc1,?,-7.8%,/,/
CCOC(=O)C1CCCN(C2=C(NS(=O)(=O)c3ccc(Br)cc3)C(=O)c3ccccc3C2=O)C1 (configuration not stated),/,/,-37.5*,/
COc1ccccc1C(=O)Nc1c(C(=O)NC(C)(C)C)oc2ccccc12,2.1%,4.5%,/,/
NC(=O)C1(N2CCCCC2)CCN(C(=O)Nc2ccc(F)cc2)CC1,-3.1%,-2.2%,/,/
SMILES,TexasRed fluor,TRb-SRC2 inh,FBPA coupling cs,RGS12 GoLoco inh
NNC(=O)CN1C(c2ccccc2Br)=Nc2ccc(Br)cc2C1c1ccccc1 (configuration not stated),1.0%,13.2%,-37.8*,-1.7%
COc1cc(=O)n(C)c2cc(N(C)C)ccc12,-2.4%,-8.7%,-31.2*,-4.0%
COc1cc(C(=O)N(Cc2cccnc2)Cc2cc3cc4c(cc3[nH]c2=O)OCCO4)cc(OC)c1OC,1.4%,-21.8%,-50.3*,-13.7%
COC1=C(Nc2ccc(C)cc2)C(=O)c2ccccc2C1=O,-3.3%,-12.7%,-32.1*,-5.3%
COc1cc(CN2CCCC(C(=O)c3ccc4c5c(cccc35)CC4)C2)cc(OC)c1O (configuration not stated),0.4%,-9.3%,-38.8*,77.9%
C[C@]12CC[C@@H]3c4cc(O)c(O)cc4CC[C@H]3[C@@H]1CC[C@@H]2O,-2.7%,-2.6%,-21.6,7.94µM*
Cc1ccc(CNCc2ccccc2Cl)s1,-2.5%,1.7%,/,/
Cc1ccc(CNCc2ccccc2)s1,17.8µM*[quencher],-12.6%,/,/
CCCC(c1nnnn1CCOC)N(Cc1cc2cc(C)c(C)cc2[nH]c1=O)CC1CCCO1 (configuration not stated),0.4%,0.8%,-41.4*,-4.3%
CCn1c(C)[n+](CCOCC[n+]2c(C)n(CC)c3cc(Cl)c(Cl)cc32)c2cc(Cl)c(Cl)cc21,-3.3%,-4.0%,3.1,7.94µM*
C/C(=N\NC(=O)c1cc2ccccc2cc1O)c1ccc2c(c1)OCO2,35.5µM*[quencher],22.6%,-3.6,60.3%
C[Si]1(C)O[Si](C)(C)O[Si](C)(C)O1,-0.2%[201 µM],6.8%[201 µM],/,/
C=CC1=C2C=C(C3CC3)N(Cc3ccc4c(c3)OCO4)C=C2C(=O)C(C)(OC(=O)c2ccco2)C1=O (configuration not stated),0.6%[11.2 µM],1.4%[11.2 µM],-5.6,-5.1%[14.2 µM]
COC(=O)c1ccc(NC(=O)C(=O)NCCc2csc(-c3ccc(F)cc3)n2)cc1,0.0004µM*[quencher],-10.1%,/,/
COc1ccc(-c2noc(CCC(=O)Nc3cccnc3)n2)cc1OC,-1.1%,-6.8%,-1.3,15.9%
C[N+](C)(C)CCN(Cc1ccc(Cl)cc1)c1ccccn1,-1.8%,2.8%,1.3,6.31µM*
COc1ccc(Br)cc1/C=N/NC(=O)CNC(=O)C1COc2ccccc2O1 (configuration not stated),/,/,-40.7*,/
CC(=O)Nc1ccc(S(=O)(=O)NC2=C(N3CCN(C)CC3)C(=O)c3ccccc3C2=O)cc1,/,/,-51.8*,/
COC(=O)CN1C(=O)C2(C(C#N)=C(N)Oc3c2c(C)nn3-c2ccccc2)c2ccccc21 (configuration not stated),-6.6%,2.6%,-50.0*,-3.5%
CO[C@@H]1COC(=O)CCC[C@@H](C)[C@H](OC)COC(=O)CCC[C@H]1C,-0.4%[11.2 µM],6.7%[11.2 µM],0.7,/
COc1ccc(-c2noc(CCC(=O)Nc3ccccc3Cl)n2)cc1OC,0.004µM*[quencher],-27.5%[53 µM],/,/
CC(C)=CCC1=C(O)c2ccccc2C(=O)C1=O,-1.6%,-8.4%,-60.9*,-23.2%
